Laboratory results as given in the supplement of paper PMC7695840.
Counter-ions that a name gives are not always drawn.

Columns and labels:
[1] = test system: Staphylococcus aureus MW2 delta-mecA (mecA-); assay: normalized GFP fluorescence (growth of mecA- strain) (fraction of control range); higher = more growth of mecA- strain; conditions: compound concentration: 150 uM; cefoxitin: subinhibitory; fluorescent label: GFP
Method in brief: (§1)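 Two pre-induced S. aureus MW2 strains, one with the gene labeled by DsRed and one lacking it labeled by GFP, were mixed 1:1 in LB with a subinhibitory antibiotic dose set daily. The mix went at 5 µL/well onto 150 μM compound (1.5% DMSO) in 1536-well plates, single replicate, and grew unshaken 20 h at 37 °C, 90% humidity. DsRed (540/590) and GFP (485/520) values were scaled per plate between single-strain control medians, and plates with high untreated ratios or rows with DsRed/GFP >10 were left out.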

[2] = test system: Staphylococcus aureus MW2 (mecA+); assay: normalized DsRed fluorescence (growth of mecA+ strain) (fraction of control range); higher = more growth of mecA+ strain; conditions: compound concentration: 150 uM; cefoxitin: subinhibitory; fluorescent label: DsRed
Method in brief: as §1

Compound	normalized GFP fluorescence [1]	normalized DsRed fluorescence [2]
CCC(NC(C)C)C(O)c1ccc(O)c(O)c1 (stereo not given)	0.38	0.581
O=C(O)c1cccc(-c2noc(-c3ccccc3F)n2)c1 [PTC124 (Ataluren)]	0.0948	0.473
O=c1[nH]cnc2c1ncn2[C@@H]1O[C@H](CO)[C@@H](O)[C@H]1O [Inosine]	0.197	0.97
OCCOCCN1CCN(C2=Nc3ccccc3Sc3ccccc32)CC1 [Quetiapine fumarate (Seroquel)]	0.0887	1.15
O=C1c2cccc3c2[C@H](CCC3)CN1[C@@H]1CN2CCC1CC2 [Palonosetron HCl]	0.203	0.709
COc1cc(Nc2c(C#N)cnc3cc(OCCCN4CCN(C)CC4)c(OC)cc23)c(Cl)cc1Cl [Bosutinib (SKI-606)]	-0.0247	0.727
CS(=O)(=O)c1ccc([C@@H](O)[C@@H](CO)NC(=O)C(Cl)Cl)cc1	0.776	0.661
C[C@H]1O[C@H](O[C@H]2[C@H](O)[C@@H](O)[C@@H](O[C@H]3[C@H](O)[C@@H](O)C(O)O[C@@H]3CO)O[C@@H]2CO)[C@H](O)[C@@H](O)[C@@H]1N[C@H]1C=C(CO)[C@@H](O)[C@H](O)[C@H]1O (stereo not given in full)	0.505	0.683
Cn1nnc2c(C(N)=O)ncn2c1=O [Temozolomide]	0.456	1.11
CC(=O)CCCCn1c(=O)c2c(ncn2C)n(C)c1=O	0.276	0.952
N#Cc1c(N(CC(=O)O)CC(=O)O)sc(C(=O)O)c1CC(=O)O [Strontium ranelate (Protelos)]	0.212	0.694
Nc1nnc(-c2cccc(Cl)c2Cl)c(N)n1 [Lamotrigine]	-0.0077	1.04
C1CCC(C(CC2CCCCN2)C2CCCCC2)CC1 (stereo not given)	0.000248	0.0259
CCCCN1CCCCC1C(=O)Nc1c(C)cccc1C (stereo not given)	0.62	0.887
CN(C)CC/C=C1/c2ccccc2COc2ccc(CC(=O)O)cc21 [Olopatadine hydrochloride (Opatanol)]	0.475	0.587
CCCN1CCCC[C@H]1C(=O)Nc1c(C)cccc1C [Ropivacaine HCl]	0.242	1.01
O=C1CC2(CCCC2)CC(=O)N1CCCCN1CCN(c2ncccn2)CC1	0.698	0.71
O=C1CCC(N2C(=O)c3ccccc3C2=O)C(=O)N1 (stereo not given)	0.261	0.635

Compound	normalized GFP fluorescence [1]	normalized DsRed fluorescence [2]
CN1C(C(=O)Nc2ccccn2)=C(O)c2sc(Cl)cc2S1(=O)=O	0.116	0.318
CCN(CC)CCCC(C)Nc1ccnc2cc(Cl)ccc12 (stereo not given)	0.506	0.443
Cc1cccc(C)c1NC(=O)C(C)N (stereo not given)	0.842	0.486
CC1(C)[C@@H](O)CC[C@]2(C)[C@H]3C(=O)C=C4[C@@H]5C[C@@](C)(C(=O)O)CC[C@]5(C)CC[C@@]4(C)[C@]3(C)CC[C@@H]12 [Enoxolone (Glycyrrhetin)]	0.0336	0.987
OC(Cn1cncn1)(Cn1cncn1)c1ccc(F)cc1F	0.417	0.746
CCN1CCCC1CNC(=O)c1cc(S(=O)(=O)CC)c(N)cc1OC (stereo not given) [Amisulpride]	0.514	0.816
NC[C@@H]1O[C@@H](O[C@H]2[C@H](O)[C@@H](O[C@H]3O[C@H](CO)[C@@H](O)[C@H](N)[C@H]3O)[C@H](N)C[C@@H]2N)[C@@H](O)[C@H](O)[C@H]1O	0.472	0.795
Cc1cnc(C(=O)NCCc2ccc(S(=O)(=O)NC(=O)NC3CCCCC3)cc2)cn1	0.553	0.734
Nc1nc(CC(=O)Nc2ccc(CCNC[C@H](O)c3ccccc3)cc2)cs1 [Mirabegron (YM178)]	0.336	1.03
CNS(=O)(=O)Cc1ccc2[nH]cc(CCN(C)C)c2c1	0.345	0.758
CNC[C@H](O)c1ccc(O)c(O)c1	0.95	0.812
CC(=O)N(CC(O)CO)c1c(I)c(C(=O)NCC(O)CO)c(I)c(C(=O)NCC(O)CO)c1I (stereo not given)	0.415	0.849
CC12CCC(CC1=O)C2(C)C (stereo not given)	0.212	1.15
CC(=O)S[C@@H]1CC2=CC(=O)CC[C@]2(C)[C@H]2CC[C@@]3(C)[C@@H](CC[C@@]34CCC(=O)O4)[C@H]12	0.734	0.584
C=CC(N)CCC(=O)O (stereo not given)	0.441	0.716
C=C1CC[C@H](O)C/C1=C/C=C1\CCC[C@]2(C)[C@@H]([C@H](C)/C=C/[C@H](C)C(C)C)CC[C@@H]12	0.177	0.448
COc1ccccc1N1CCN(CCCNc2cc(=O)n(C)c(=O)n2C)CC1 [Urapidil hydrochloride]	0.413	0.557
